Reference: PubChem BioAssay (NCI)
Where “and” joins values, the source holds several entries; their conditions need not be identical. Equal entries are not always repeated. This is part of a sample that, as a whole, favours compounds with a hit. Of some 83,000 tested, about 20% had one in any assay.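 Assay: single dose, 48 h. Readout: percent growth (0 = no net growth; negative = cell death). Active: <10.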 Calls of active or inactive are those of the source.

system: NCI/ADR-RES ovarian; test: NCI-60 one-dose screen, 48 h (100 = growth as untreated, 0 = no growth, -100 = all killed); details: 10 µM unless noted

SMILES | growth
OCCCc1ccccc1 | 108% (inactive)
S=c1nn[nH]n1C1CCCCC1 | 112% (inactive)
CC1=CC(=O)C=CC1=Nc1ccc(N(C)C)cc1 | 78.1% (inactive) and 37.9% (inactive)
Nc1nc(=S)c2[nH]cnc2[nH]1 | 18.2% (inactive) and -50.1% (active)
O=c1[nH]c(=S)[nH]n1C(=S)n1[nH]c(=S)[nH]c1=O | 95.2% (inactive)
CN(C)C(=N)N=C(N)N | 105% (inactive) and 111% (inactive)
COc1ccc2nccc(Cl)c2c1 | 104% (inactive)
COc1ccc(CCn2cnn3c(=O)c4ccccc4nc3c2=O)cc1OC | 101% (inactive) and 107% (inactive)
N=C(N=C(N)N)N1CCOCC1 | 105% (inactive) and 98.8% (inactive)
N#CC(=S)Nc1ccc(Cl)c(Cl)c1 | 7.44% (active)
O=C1C(=O)c2ccccc2C(O)=C1CC=C(Cl)Cl | 57.6% (inactive) and 55.7% (inactive)
CCOC(=O)C1=C(C)NC(C)=C(C(=O)OCC)C1 | 114% (inactive) and 105% (inactive)
COc1ccc(CCO)cc1 | 108% (inactive)
COc1ccc(/C=N/Nc2nc3ccccc3s2)cc1 | 98.7% (inactive)
Nc1ccccc1SC1CC(=O)N(c2ccc(I)cc2)C1=O (configuration not stated) | 91.6% (inactive)
Clc1ccc2c(c1)N(C1CCCN(Cc3ccccc3)C1)c1ccccc1S2 (configuration not stated) | 24.8% (inactive)
COc1ccc([N+](=O)[O-])cc1OC | 102% (inactive) and 104% (inactive)
NC(=O)Cc1nc(O)cc(=O)[nH]1 | 115% (inactive)

SMILES | growth
N=C(N)N1CCc2ccccc2C1 | 92.9% (inactive) and 114% (inactive)
Clc1ccc2sc(-c3ccccc3)nc2c1 | 100% (inactive)
COc1cc2oc3cc(=O)cc4oc(-c5ccccc5)cc(c2c2c1CCC(c1ccccc1)O2)c43 (configuration not stated) | 86.6% (inactive)
CC(C)(C)C1=CC(=O)C(C(C)(C)C)=CC1=O | 108% (inactive)
Oc1ccc(O)c(-c2ccccc2)c1 | 50.6% (inactive)
COc1ccc(CCl)c(C)c1OC | 105% (inactive)
CCNC1=CC(=O)c2ncccc2C1=O | 56% (inactive)
O=C1C=CC(=O)N1Cc1ccco1 | 76.6% (inactive)
CC(C)=NOC(C)C(=O)O (configuration not stated) | 99.6% (inactive)
Cc1cc2nc3ccc(=[N+](C)C)cc-3sc2cc1N | 1.81% (active) and 2.67% (active)
c1ccc2c[n+](Cc3ccc4ccccc4n3)ccc2c1 | 102% (inactive)
COc1cc([C@@H]2c3cc4c(cc3[C@H](O)[C@H]3COC(=O)[C@@H]23)OCO4)cc(OC)c1OC | 5.58% (active) and -30.9% (active)
NNC(=O)Nc1ccccc1 | 105% (inactive)
Cc1nc2c(=O)[nH]c(=S)[nH]c2[nH]c1=O | 106% (inactive) and 103% (inactive)
Oc1cccnc1CN1CCOCC1 | 106% (inactive) and 94.6% (inactive)
O=C1c2ccccc2CN1c1ccccc1 | 105% (inactive)
COC1C(OC(N)=O)C(O)C(Oc2ccc3c(O)c(NC(=O)c4ccc(O)c(CC=C(C)C)c4)c(=O)oc3c2C)OC1(C)C (configuration not stated) | 106% (inactive) and 97.1% (inactive)
C/C=C/C(=O)OCCCCCCCCCCCC | 106% (inactive)

system: T-47D breast; test: as above; details: 10 µM unless noted

SMILES | growth
OCCCc1ccccc1 | 112% (inactive)
S=c1nn[nH]n1C1CCCCC1 | 124% (inactive)
CC1=CC(=O)C=CC1=Nc1ccc(N(C)C)cc1 | 69.1% (inactive) and -24.8% (active)
Nc1nc(=S)c2[nH]cnc2[nH]1 | 12.3% (inactive) and 5.25% (active)
O=c1[nH]c(=S)[nH]n1C(=S)n1[nH]c(=S)[nH]c1=O | 92% (inactive)
CN(C)C(=N)N=C(N)N | 90.5% (inactive) and 102% (inactive)
COc1ccc2nccc(Cl)c2c1 | 122% (inactive)
COc1ccc(CCn2cnn3c(=O)c4ccccc4nc3c2=O)cc1OC | 113% (inactive) and 103% (inactive)
N=C(N=C(N)N)N1CCOCC1 | 91.2% (inactive) and 95.4% (inactive)
N#CC(=S)Nc1ccc(Cl)c(Cl)c1 | 13.2% (inactive)
O=C1C(=O)c2ccccc2C(O)=C1CC=C(Cl)Cl | 80.8% (inactive) and 69% (inactive)
CCOC(=O)C1=C(C)NC(C)=C(C(=O)OCC)C1 | 90.1% (inactive) and 116% (inactive)
COc1ccc(CCO)cc1 | 101% (inactive)
COc1ccc(/C=N/Nc2nc3ccccc3s2)cc1 | 86.6% (inactive)
Nc1ccccc1SC1CC(=O)N(c2ccc(I)cc2)C1=O (configuration not stated) | 82.3% (inactive)
Clc1ccc2c(c1)N(C1CCCN(Cc3ccccc3)C1)c1ccccc1S2 (configuration not stated) | 69% (inactive)
COc1ccc([N+](=O)[O-])cc1OC | 103% (inactive) and 102% (inactive)
NC(=O)Cc1nc(O)cc(=O)[nH]1 | 88.5% (inactive)

SMILES | growth
N=C(N)N1CCc2ccccc2C1 | 86.2% (inactive) and 101% (inactive)
Clc1ccc2sc(-c3ccccc3)nc2c1 | 56.8% (inactive)
COc1cc2oc3cc(=O)cc4oc(-c5ccccc5)cc(c2c2c1CCC(c1ccccc1)O2)c43 (configuration not stated) | 55.8% (inactive)
CC(C)(C)C1=CC(=O)C(C(C)(C)C)=CC1=O | 79.2% (inactive) and 112% (inactive)
Oc1ccc(O)c(-c2ccccc2)c1 | 47.1% (inactive)
COc1ccc(CCl)c(C)c1OC | 102% (inactive)
CCNC1=CC(=O)c2ncccc2C1=O | 86.1% (inactive)
O=C1C=CC(=O)N1Cc1ccco1 | 91.7% (inactive)
CC(C)=NOC(C)C(=O)O (configuration not stated) | 107% (inactive)
Cc1cc2nc3ccc(=[N+](C)C)cc-3sc2cc1N | -25.1% (active) and 1.21% (active)
c1ccc2c[n+](Cc3ccc4ccccc4n3)ccc2c1 | 62.6% (inactive)
COc1cc([C@@H]2c3cc4c(cc3[C@H](O)[C@H]3COC(=O)[C@@H]23)OCO4)cc(OC)c1OC | 40.1% (inactive) and 71.1% (inactive)
NNC(=O)Nc1ccccc1 | 109% (inactive)
Cc1nc2c(=O)[nH]c(=S)[nH]c2[nH]c1=O | 112% (inactive) and 102% (inactive)
Oc1cccnc1CN1CCOCC1 | 93.1% (inactive)
O=C1c2ccccc2CN1c1ccccc1 | 95.8% (inactive)
COC1C(OC(N)=O)C(O)C(Oc2ccc3c(O)c(NC(=O)c4ccc(O)c(CC=C(C)C)c4)c(=O)oc3c2C)OC1(C)C (configuration not stated) | 106% (inactive) and 94.8% (inactive)
C/C=C/C(=O)OCCCCCCCCCCCC | 90.8% (inactive)
